The results in this text go back to PubChem BioAssay (NCATS).

Each structure is given as a SMILES string. Records with an inconclusive call do not appear. Entries that show only a call come without a potency. Activity calls are given as the source filed them. The call rests on the fitted dose curve; in most records, active means well fitted inhibition curve with a large enough effect; inconclusive means small, poorly fitted or top-dose-only effect; inactive means flat fitted curve, though single readings scatter.

Calcium and integrin-binding protein 1 (Homo sapiens), sequence (Q99828 whole entry, looked up): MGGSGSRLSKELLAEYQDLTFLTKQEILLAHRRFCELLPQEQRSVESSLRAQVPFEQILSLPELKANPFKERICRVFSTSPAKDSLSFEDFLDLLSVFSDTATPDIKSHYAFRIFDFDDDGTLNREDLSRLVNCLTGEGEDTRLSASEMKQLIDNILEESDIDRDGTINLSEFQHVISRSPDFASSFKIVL

The experiment has as its target Calcium and integrin-binding protein 1 (Homo sapiens) (UniProt Q99828). Put plainly: Primary qHTS for Identification of Calcium Integrin Binding Protein 1 (CIB1) Competitor (AID 1508620).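 Further: GST tagged CIB1 binding a fluorescein labelled alphaIIb integrin peptide tracer; top concentration of the series differs between compounds.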 Conditions: CIB1-GST / FITC-alphaIIb peptide fluorescence polarization; series mostly up to 114 µM. An outline of the steps:
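CIB1-GST (1 uM final) and compound incubated 15 min at room temperature before adding FITC-alphaIIb peptide tracer (100 nM final). Competition for binding read by fluorescence polarization (ex 480, em 540) after another 15 min at room temperature.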
(In general: Quantitative high-throughput screening tests each substance at several concentrations.)
As to `O=C(O)/C=C/c1ccc(O)c(O[C@@H]2O[C@H](CO)[C@@H](O)[C@H](O)[C@H]2O)c1`, the Potency result is “inactive”.
The result for `COc1cc(O)c2c(c1)C1=C[C@H](O)[C@@H](O)C[C@]1(C)OC2=O` reads “inactive”; that for `Cc1c(C(=O)N2CCOc3ccc(-c4ccc(N)nc4)cc3C2)ccc(S(C)(=O)=O)c1F`, “inactive”.
For the molecule `C[C@@H]1C(=O)O[C@H](C)[C@H]1CC(=O)[C@](C)(O)[C@H]1CC[C@@]2(O)C3=CC(=O)[C@@H]4C[C@@H](O)[C@@H](O)C[C@]4(C)C3CC[C@]12C` (some centres not stated), the Potency result is “inactive”.
With `C=C1CCC2C(C)(C(=O)OC)CCCC2(C)C1CCC(C)CC(=O)O` (configuration not stated), the Potency result is “inactive”.
With `CC(C)(F)C[C@@H](N[C@@H](c1ccc(-c2ccc(S(C)(=O)=O)cc2)cc1)C(F)(F)F)C(=O)NC1(C#N)CC1` the entry was “inactive”; with `CC(C)[C@@](C)(O)[C@@H]1CN(c2nc(-c3[nH]nc4ncccc34)c(F)cc2Cl)CCN1`, “inactive”; with `COc1ccc(CCC(=O)c2c(O)cc(O)cc2O[C@@H]2O[C@H](CO)[C@@H](O)[C@H](O)[C@H]2O)cc1`, “inactive”.
For `COC(=O)[C@@H](O)[C@H]1[C@@]2(C)CC3(O)[C@@H](C(=O)[C@H]2O)[C@]24O[C@]25CC(=O)O[C@@H](c2ccoc2)[C@]5(C)CCC4[C@]13C` (some centres not stated), the Potency entry is “inactive”.
The result for `OC1CCC(Nc2ncc3nc(Nc4c(F)cc(F)cc4F)n([C@H]4CCOC4)c3n2)CC1` (some centres not stated) reads “inactive”; that for `CC12CCC(OC3OC(CO)C(O)C(OC4OC(CO)C(O)C(O)C4O)C3O)CC1=CCC1C2CCC2(C)/C(=C3/COC(=O)C3)CCC12O` (configuration not stated), “inactive”.
For `C=C(C)C(=O)O[C@H]1C[C@@](C)(O)C(=O)CC(O)/C(C)=C\[C@H]2OC(=O)C(=C)[C@H]12` (some centres not stated), the Potency entry was “inactive”.
